Test results published in PubChem BioAssay.
Active and inactive are the calls of the source.

What was measured:
[1] = optical density shifts of acrAB sulA E. coli – strain DRC41, OD650, 48 h, E. coli filamentation inducer project, primary screen (AID 1152); details: higher = more signal, called active from +8 up or from −8 down;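 further: E. coli MC1000 strain DRC41 lacking acrAB efflux pump and sulA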
[2] = probe aLefty1 binding on compound microarray – biochemical, small-molecule microarray, 635/667 nm fluorescence, primary screen (AID 1153); details: higher = more signal;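 further: score merges spot fluorescence with signal-to-noise ratio from the scanned slide images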
[3] = plasmodial surface anion channel blockers, osmotic lysis – cell-based, P. falciparum Indochina, OD700, 1 h, primary screen (AID 1154); details: P. falciparum Indochina infected RBC osmotic lysis, higher = more signal, called active from +8 up or from −8 down
[4] = plasmodial surface anion channel blockers, osmotic lysis – cell-based, P. falciparum Indochina, OD700, 2 h, primary screen (AID 1155);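 further: lysis reports solute entry through the parasite surface anion channel PSAC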; details: P. falciparum Indochina infected erythrocytes, higher = more signal, called active from +8 up or from −8 down
[5] = changes in parasitized red cell lysis, either direction – P. falciparum Indochina, OD700, 3 h, PSAC antagonist project, primary screen (AID 1156); details: P. falciparum-infected erythrocytes, osmotic lysis, higher = more signal, called active from +8 up or from −8 down
[6] = plasmodial surface anion channel blockers, osmotic lysis – cell-based, P. falciparum Indochina, OD700, 18 h, primary screen (AID 1157); details: P. falciparum Indochina infected erythrocytes, osmotic lysis OD700, 18 h; higher = more signal, called active from +8 up or from −8 down
[7] = S6 kinase pathway phospho-S6 level changes – cell-based, A549, cytoblot, luminescence, serum-stimulated, primary screen (AID 1158); details: 5 h, higher = more signal;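 further: serum-stimulated A549 lung adenocarcinoma cells; signal is phosphorylated S6 detected by cytoblot immunostaining with HRP secondary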
[8] = biological target: NADPH oxidase 2 (Homo sapiens) (UniProt P04839); experiment: compounds shifting NOX2 Amplex Red fluorescence – cell-based, HEK293-NOX2, PMA-stimulated, NOX inhibitor project, primary screen (AID 1159); details: 45 min, higher = more signal, called active from +8 up or from −8 down; further: test concentration not given here
NADPH oxidase 2 (Homo sapiens), sequence (P04839 whole entry, looked up): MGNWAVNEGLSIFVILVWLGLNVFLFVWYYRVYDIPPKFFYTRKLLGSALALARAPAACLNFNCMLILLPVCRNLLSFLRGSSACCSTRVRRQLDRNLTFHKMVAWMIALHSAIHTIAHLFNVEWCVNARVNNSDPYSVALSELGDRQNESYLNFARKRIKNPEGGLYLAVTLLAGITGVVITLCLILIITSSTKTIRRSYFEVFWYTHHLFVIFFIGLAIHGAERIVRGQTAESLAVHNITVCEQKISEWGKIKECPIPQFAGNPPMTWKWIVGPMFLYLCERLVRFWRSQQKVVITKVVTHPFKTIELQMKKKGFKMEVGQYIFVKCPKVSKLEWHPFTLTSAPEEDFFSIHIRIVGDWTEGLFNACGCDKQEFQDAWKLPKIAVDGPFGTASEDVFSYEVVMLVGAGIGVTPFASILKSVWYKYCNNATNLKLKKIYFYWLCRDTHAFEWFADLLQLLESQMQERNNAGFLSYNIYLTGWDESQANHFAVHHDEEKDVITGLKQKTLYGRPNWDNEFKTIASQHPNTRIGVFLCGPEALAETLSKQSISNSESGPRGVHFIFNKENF

[9] = biological target: NADPH oxidase 4 (Homo sapiens) (UniProt Q9NPH5); experiment: compounds shifting NOX4 Amplex Red fluorescence – cell-based, HEK293-NOX4, tetracycline-induced, NOX inhibitor project, primary screen (AID 1160); details: HEK293-NOX4, Amplex Red H2O2 fluorescence, 45 min; higher = more signal, called active from +8 up or from −8 down
NADPH oxidase 4 (Homo sapiens), sequence (Q9NPH5 whole entry, looked up): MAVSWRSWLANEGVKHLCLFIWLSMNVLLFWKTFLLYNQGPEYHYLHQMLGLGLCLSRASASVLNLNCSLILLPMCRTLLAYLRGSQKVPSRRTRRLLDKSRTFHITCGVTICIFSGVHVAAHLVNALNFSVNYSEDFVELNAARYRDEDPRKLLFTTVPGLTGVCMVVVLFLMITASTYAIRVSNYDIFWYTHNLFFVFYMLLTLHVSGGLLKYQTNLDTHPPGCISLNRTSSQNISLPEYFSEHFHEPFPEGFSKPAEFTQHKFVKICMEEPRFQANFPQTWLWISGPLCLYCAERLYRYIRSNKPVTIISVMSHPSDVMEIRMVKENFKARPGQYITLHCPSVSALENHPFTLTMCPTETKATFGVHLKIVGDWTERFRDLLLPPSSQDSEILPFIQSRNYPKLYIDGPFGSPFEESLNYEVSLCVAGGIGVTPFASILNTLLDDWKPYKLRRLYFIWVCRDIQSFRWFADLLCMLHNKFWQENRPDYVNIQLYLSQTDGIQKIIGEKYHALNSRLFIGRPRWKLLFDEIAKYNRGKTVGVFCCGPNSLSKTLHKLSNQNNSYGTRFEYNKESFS

[10] = biological target: NADPH oxidase 5 (Homo sapiens) (UniProt Q96PH1); experiment: compounds shifting NOX5 Amplex Red fluorescence – cell-based, HEK293-NOX5, NOX inhibitor project, primary screen (AID 1161); details: HEK293-NOX5, ionomycin, 45 min, higher = more signal
NADPH oxidase 5 (Homo sapiens), sequence (Q96PH1 whole entry, looked up): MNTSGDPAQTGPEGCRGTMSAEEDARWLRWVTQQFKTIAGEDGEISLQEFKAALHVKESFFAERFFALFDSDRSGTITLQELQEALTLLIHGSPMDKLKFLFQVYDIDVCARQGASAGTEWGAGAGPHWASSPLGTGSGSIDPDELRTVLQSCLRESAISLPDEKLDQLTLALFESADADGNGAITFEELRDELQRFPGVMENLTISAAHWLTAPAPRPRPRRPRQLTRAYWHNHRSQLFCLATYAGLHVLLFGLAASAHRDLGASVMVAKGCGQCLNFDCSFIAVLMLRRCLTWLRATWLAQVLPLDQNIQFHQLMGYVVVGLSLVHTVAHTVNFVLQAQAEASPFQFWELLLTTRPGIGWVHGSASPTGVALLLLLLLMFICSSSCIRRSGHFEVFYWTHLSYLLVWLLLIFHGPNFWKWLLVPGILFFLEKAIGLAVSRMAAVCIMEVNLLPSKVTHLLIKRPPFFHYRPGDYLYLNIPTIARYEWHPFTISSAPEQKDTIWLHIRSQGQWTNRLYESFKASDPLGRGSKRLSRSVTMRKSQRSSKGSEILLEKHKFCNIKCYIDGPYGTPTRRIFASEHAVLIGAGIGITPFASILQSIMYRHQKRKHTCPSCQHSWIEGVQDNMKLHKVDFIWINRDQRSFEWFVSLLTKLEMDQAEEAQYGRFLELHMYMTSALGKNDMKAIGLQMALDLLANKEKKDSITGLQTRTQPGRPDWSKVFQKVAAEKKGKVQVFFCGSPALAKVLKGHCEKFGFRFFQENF

SMILES	z-score [1]	composite z-score [2]	z-score [3]	z-score [4]	z-score [5]	z-score [6]	z-score [7]	z-score [8]	z-score [9]	z-score [10]
O=C1C=C[C@@H](O)[C@@H]2[C@@H]3C(=O)N(C[C@@H]4CCCO4)C(=O)[C@@H]3CC[C@@H]12	0.0413 (inactive)	0.0313	1.08 (inactive)	0.979 (inactive)	-0.0029 (inactive)	0.281 (inactive)	-0.382	1.71 (inactive)	-0.0876 (inactive)	0.283
COC(=O)[C@@H]1CC[C@@H](C)[C@H](c2ccc(Br)cc2)N1	-0.394 (inactive)	0.0962	0.121 (inactive)	-0.0391 (inactive)	-0.242 (inactive)	-0.191 (inactive)	0.333	-3.29 (inactive)	-0.185 (inactive)	-0.781
CCN1C(=O)[C@@H]2[C@H]3C(=CC[C@@H]2C1=O)C1(OCCCO1)[C@H]1O[C@H]1[C@H]3O	-0.721 (inactive)	0.167	27.2 (active)	12.1 (active)	1.38 (inactive)	1.18 (inactive)	-0.295	0.104 (inactive)	-5.5 (inactive)	-5.86
CCOC(=O)[C@H](CC(C)C)NC(=O)CCC1CC(OC(=O)NCCc2ccc(F)cc2)CC2(CCCC(COC(=O)NCC3CCCCC3)O2)O1 (stereo not given in full)	-1.12 (inactive)	-0.169	2.04 (inactive)	0.132 (inactive)	0.107 (inactive)	-0.341 (inactive)	0.673	-0.202 (inactive)	0.728 (inactive)	0.123
CC(C)(C)N1C(=O)[C@H]2[C@H]3[C@H](O)C=CC(=O)[C@@H]3CC[C@H]2C1=O	-0.0926 (inactive)	-0.286	-0.007 (inactive)	-0.566 (inactive)	-0.562 (inactive)	-0.43 (inactive)	0.0787	0.497 (inactive)	-1.67 (inactive)	-0.47
COC(=O)CC=C[C@@H](C)[C@@H](C=NOC(C)CN1CCCc2nc(C)c(C)cc21)OC (stereo not given in full)	-0.4 (inactive)	-0.202	0.378 (inactive)	0.633 (inactive)	-0.17 (inactive)	0.538 (inactive)	-0.77	-0.0618 (inactive)	-0.14 (inactive)	0.372
CO[C@@H]1COC(=O)[C@H](CCSC)NC(=O)CC=C[C@@H](C)COC(=O)CCC[C@H]1C	0.337 (inactive)	0.729	19.7 (active)	3.14 (inactive)	2.07 (inactive)	1.18 (inactive)	0.016	-1.12 (inactive)	0.369 (inactive)	-0.918
O=C1[C@H]2[C@H]3[C@H](O)[C@H](O)CC(=NOC[C@@H](O)COCc4ccco4)[C@@H]3CC[C@H]2C(=O)N1C[C@@H]1CCCO1	0.916 (inactive)	-0.0061	2.05 (inactive)	0.544 (inactive)	-0.0602 (inactive)	0.329 (inactive)	-0.605	0.222 (inactive)	0.374 (inactive)	0.382
Cc1ccc(S(=O)(=O)NC(CCc2ccccc2)CC(=O)C(C)(C)C)cc1 (stereo not given)	-0.286 (inactive)	-0.125	0.603 (inactive)	0.0974 (inactive)	-0.573 (inactive)	0.124 (inactive)	-0.566	-1.18 (inactive)	0.0624 (inactive)	-0.868
O=C1C[C@@H](O)[C@@H](O)[C@@H]2[C@@H]3C(=O)N(C[C@@H]4CCCO4)C(=O)[C@@H]3CC[C@@H]12	0.668 (inactive)	-0.284	0.786 (inactive)	-0.191 (inactive)	1 (inactive)	-0.0672 (inactive)	0.381	-1.38 (inactive)	0.529 (inactive)	0.624
CC(=O)O[C@H]1C2=CO[C@H](C)[C@H]3[C@H]4C5=C([C@H](O)[C@H]6O[C@H]6C5=O)[C@H](OC4C)[C@@]23C(=O)[C@@H]2O[C@@H]21 (stereo not given in full)	-0.16 (inactive)	-0.0477	-0.312 (inactive)	-0.431 (inactive)	0.128 (inactive)	0.1 (inactive)	-1.05	-0.717 (inactive)	-0.891 (inactive)	-0.242
CCOC(=O)NN=C1C[C@@H](O)[C@@H](O)[C@@H]2[C@@H]3C(=O)N(c4cccc(Oc5ccccc5)c4)C(=O)[C@@H]3CC[C@@H]12	-0.852 (inactive)	-0.0984	0.999 (inactive)	0.753 (inactive)	0.471 (inactive)	0.233 (inactive)	-0.142	0.361 (inactive)	-0.0548 (inactive)	-2.88
O=C1[C@H]2[C@H]3[C@H](O)[C@H](O)CC(=NOC[C@@H](O)COCc4ccco4)[C@H]3CC[C@H]2C(=O)N1Cc1ccccc1	0.0413 (inactive)	-0.154	0.376 (inactive)	-0.599 (inactive)	-0.409 (inactive)	-1.53 (inactive)	1.43	-0.0116 (inactive)	0.967 (inactive)	0.0182
COc1cccc([C@H]2Oc3ccc(OC)cc3C(=NOC[C@@H](C)[C@H](OCc3ccccc3)C(C)C)[C@@H]2O)c1	-1.25 (inactive)	-0.0428	2.57 (inactive)	0.947 (inactive)	0.0083 (inactive)	0.612 (inactive)	-0.891	-0.364 (inactive)	-2.1 (inactive)	-1.97
COC(=O)[C@@H]1CC[C@H](C)[C@@H](c2ccc(C)cc2)N1C(=O)c1ccc(C=NO[C@@H](C)c2cn([C@H](CO)Cc3ccccc3)nn2)cc1	0.442 (inactive)	-0.0615	4.57 (inactive)	1.12 (inactive)	0.809 (inactive)	0.907 (inactive)	0.406	-3.24 (inactive)	-1.13 (inactive)	-3.8
Cc1ccc(S(=O)(=O)n2c3ccccc3c3nnc(C(=O)c4ccccc4)nc32)cc1	1.04 (inactive)	-0.179	4.4 (inactive)	0.266 (inactive)	-0.0784 (inactive)	0.421 (inactive)	0.479	-0.0413 (inactive)	0.179 (inactive)	-0.341
CCN1C(=O)[C@H]2[C@H]3[C@H](O)[C@H](O)CC(=NNC(=O)OCc4ccc(OC)cc4)[C@@H]3CC[C@H]2C1=O	-0.382 (inactive)	0.238	1.09 (inactive)	0.195 (inactive)	-0.703 (inactive)	0.181 (inactive)	0.117	-0.13 (inactive)	0.659 (inactive)	-0.0409
C[C@@H](c1ccccc1)N1C(=O)[C@H]2[C@H]3[C@H](O)[C@H](O)CC(=NO[C@@H]4O[C@H](CO)[C@@H](O)[C@H](O)[C@H]4O)[C@H]3CC[C@H]2C1=O	0.391 (inactive)	1.16	-0.483 (inactive)	-0.205 (inactive)	-0.0944 (inactive)	-0.0378 (inactive)	-0.0015	1.5 (inactive)	-1.93 (inactive)	-0.63
CCOC(=O)[C@H](Cc1ccccc1)NC(=O)CCC1CC(OC(=O)NCc2cccc3ccccc23)CC2(CCCC(COC(=O)NCCC(C)C)O2)O1 (stereo not given in full)	0.165 (inactive)	-0.0733	15.9 (active)	1.95 (inactive)	-2.04 (inactive)	-0.492 (inactive)	0.255	1.59 (inactive)	1.24 (inactive)	0.101
COc1cccc([C@H]2Oc3ccc(OC)cc3C(=NOC(C)CN3CCCCc4nc(C)c(C)cc43)[C@@H]2O)c1 (stereo not given in full)	0.751 (inactive)	-0.103	1.82 (inactive)	0.59 (inactive)	0.32 (inactive)	0.342 (inactive)	-0.887	-2.44 (inactive)	-0.284 (inactive)	-0.892
C#CCCCON=C1C[C@@H](O)[C@@H](O)[C@@H]2[C@@H]3C(=O)N(CCC(=O)OCC)C(=O)[C@@H]3CC[C@H]12	0.756 (inactive)	0.105	1.08 (inactive)	-1.4 (inactive)	0.792 (inactive)	-1.51 (inactive)	1.76	-2.03 (inactive)	0.213 (inactive)	-0.949
COC(=O)[C@H](C)NC(=O)CCC1CC(OC(=O)NCc2ccc3c(c2)OCO3)CC2(CCCC(COC(=O)NCc3cccc(C(F)(F)F)c3)O2)O1 (stereo not given in full)	-0.39 (inactive)	-0.045	0.598 (inactive)	-0.529 (inactive)	0.262 (inactive)	-0.239 (inactive)	0.0036	1.5 (inactive)	0.971 (inactive)	1.15
COc1ccc(COC(=O)NN=C2C[C@@H](O)[C@@H](O)[C@@H]3[C@@H]4C(=O)N(c5cccc(Oc6ccccc6)c5)C(=O)[C@@H]4CC[C@@H]23)cc1	-0.367 (inactive)	0.347	4.54 (inactive)	1.2 (inactive)	1.28 (inactive)	0.181 (inactive)	-0.313	1.32 (inactive)	0.56 (inactive)	1.02
CON=CC[C@@H]1C=C[C@H](OC(C)=O)[C@@H](COC(C)=O)O1	-2.1 (inactive)	0.171	0.0262 (inactive)	0.0956 (inactive)	-0.833 (inactive)	0.245 (inactive)	-0.841	0.0851 (inactive)	-0.0561 (inactive)	-0.107
CC(C)(C)N1C(=O)[C@H]2[C@H]3[C@H](O)[C@H](O)CC(=NOCc4ccccc4)[C@H]3CC[C@H]2C1=O	0.254 (inactive)	0.57	4.05 (inactive)	0.54 (inactive)	-0.408 (inactive)	0.133 (inactive)	-0.371	-0.147 (inactive)	0.991 (inactive)	0.765
